# Measurements: PubChem BioAssay (NCI)
# This is part of a sample that, as a whole, favours compounds with a hit. Of some 83,000 tested, about 20% had one in any assay.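 How to read the values: 0–100, growth inhibition (40 = 60% inhibited); 0, no net growth; -100 to 0, cell death (-40 = 40% of starting cells died; -100 = all dead).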 Unmarked numbers belong to inactive results. The source made the active and inactive calls. The calls were made as follows: active = growth percent below 10; inactive = the rest.
# Experiments:
# Experiment in all cases: NCI-60 one-dose screen, 48 h (100 = growth as untreated, 0 = no growth, -100 = all killed)
# Conditions in all cases: 10 µM unless noted
# T-47D breast = tested on: T-47D breast
# BT-549 breast = tested on: BT-549 breast
# MDA-MB-435 melanoma = tested on: MDA-MB-435 melanoma
# SW-620 colon = tested on: SW-620 colon
# MCF7 breast = tested on: MCF7 breast
# HCT-116 colon = tested on: HCT-116 colon
# HCC-2998 colon = tested on: HCC-2998 colon
# KM12 colon = tested on: KM12 colon
SMILES,growth (T-47D breast),growth (BT-549 breast),growth (MDA-MB-435 melanoma),growth (SW-620 colon),growth (MCF7 breast),growth (HCT-116 colon),growth (HCC-2998 colon),growth (KM12 colon)
C=C(C)[C@@H]1CC[C@]2(C)[C@H](CC[C@@H]3[C@@H]([C@@](C)(O)CCC=C(C)C)CC[C@]32C)[C@@]1(C)CCC(=O)N1CCN(C)CC1,-42.9% [100 µM] (active),-84% [100 µM] (active),-82.6% [100 µM] (active),-75% [100 µM] (active),-65.9% [100 µM] (active),-85.7% [100 µM] (active),-91.9% [100 µM] (active),-83% [100 µM] (active)
C=C(C)[C@@H]1CC[C@]2(C(=O)NCCCN)CC[C@]3(C)[C@H](CC[C@@H]4[C@@]5(C)CC[C@H](O)C(C)(C)[C@@H]5CC[C@]43C)[C@@H]12,-12.8% [100 µM] (active),-2.14% [100 µM] (active),-32.4% [100 µM] (active),-36.2% [100 µM] (active),-8.46% [100 µM] (active),1.97% [100 µM] (active),-23.4% [100 µM] (active),-25.3% [100 µM] (active)
CCOC(=O)c1c[nH]c2cc(OCC3CC3)c(OCC3CC3)cc2c1=O,109%,113%,107%,100%,104%,111%,107%,95.7%
COc1cc2c(O)n(CCCN3CCOCC3)c3c4cnc5cccc(c(=O)c3c2cc1OC)c54,18.6%,57.9%,47.2%,34.9%,14.5%,27.9%,59.2%,46.3%
COC(=O)[C@]12CCC(C)(C)C[C@H]1C1=CC[C@@H]3[C@@]4(C)C/C(=C/c5cccnc5)C(=O)C(C)(C)[C@@H]4CC[C@@]3(C)[C@]1(C)CC2,-12% [100 µM] (active),-45.7% [100 µM] (active),-51.1% [100 µM] (active),-43.4% [100 µM] (active),-65.1% [100 µM] (active),-29.4% [100 µM] (active),-72.8% [100 µM] (active),-48.6% [100 µM] (active)
CCCCCn1c(C)cc(/C=C\c2ccc3cc(C)ccc3[n+]2C)c1C,-49.1% (active),-29.9% (active),-90.2% (active),-35.9% (active),-18.2% (active),-34.4% (active),-70.1% (active),-72.4% (active)
O=C1Nc2ccccc2/C1=C/C(=O)c1ccc(N2CCCC2)cc1,40.5%,107%,-51.9% (active),5.46% (active),17.8%,103%,77.9%,15.1%
O=C1COCCN1c1ccc(Nc2nc(Cl)nc(N3CCOCC3)n2)cc1,88.5%,97.1%,99.5%,105%,85.5%,101%,89.1%,93.8%
CC(C)OC(=O)Nc1cc(F)ccc1F,94.8%,111%,99.4%,99.8%,97.1%,105%,98.3%,103%
CC[C@]12C=CCN3CC[C@@]4(c5ccc(OC)cc5N(C)[C@H]4[C@@](O)(C(=O)OC)[C@@H]1OC(=O)CCC(=O)O[C@H]1CC[C@H]4[C@@H]5CCC6=CC(=O)CC[C@@H]6[C@H]5CC[C@]14C)[C@@H]32,21.6% [100 µM],-8.65% [100 µM] (active),7.01% [100 µM] (active),11.1% [100 µM],11.7% [100 µM],3.76% [100 µM] (active),3.12% [100 µM] (active),6.43% [100 µM] (active)
COc1cc2c(c(OC)c1OC)-c1cc(I)c(O)cc1[C@@H](NC(C)=O)CC2,69.5%,3.61% (active),6.18% (active),31.4%,12.5%,11.9%,20.8%,15.1%
COc1ccc2c(c1)c(-c1noc(C(=O)c3cn(C)c4ncc(Br)cc34)n1)cn2C,49.7%,82.7%,63.1%,43.6%,79.9%,50.3%,92.9%,66.7%
CC(C)CSc1ncnc2nc[nH]c12,85.7%,104%,104%,104%,97.1%,109%,101%,106%
C=C1C(=O)O[C@H]2[C@H]1CC/C(COC(=O)NCc1ccc(Cn3c(=O)sn(-c4ccc(Cl)cc4)c3=O)cc1)=C\CC[C@@]1(C)O[C@@H]21,47.5%,66.1%,82.9%,6.67% (active),33.1%,22.1%,107%,–
COc1ccc(NCc2cn(-c3ccc(C(=O)O)cc3)nc2-c2ccc(C(=O)O)cc2)cc1C(F)(F)F,92.7%,98%,101%,97.2%,96.1%,104%,104%,102%
O=C1CC(C(F)(F)F)Cc2nc3ccc(Br)cc3cc21 (stereo not given),62.9%,96.3%,94.4%,92.4%,74.3%,73.9%,109%,64.4%
CCN(CC)CC(C)Nc1ccc(C)c2sc3ccccc3c(=O)c12 (stereo not given),53.6%,82.3%,59.1%,55.8%,32.6%,34.6%,45.9%,55%
COc1cc2c(cc1OCCCCCOc1ccc(-n3c(C)nc4ccccc4c3=O)cc1)N=C[C@@H]1CCCN1C2=O,-7.89% (active),-89.2% (active),-58.1% (active),-13.8% (active),-53.6% (active),0.749% (active),-61.7% (active),-45.7% (active)
Nc1cc(N)c(N=Nc2ccc(S(=O)(=O)O)cc2)cc1N=Nc1ccc(-c2ccc(N=Nc3ccc(O)c(C(=O)O)c3)cc2)cc1,90.1%,113%,100%,105%,95.5%,102%,104%,101%
CC(C)=CC/C=C(/C)[C@H]1CC[C@]2(C)[C@@H]1CC[C@@H]1[C@@]3(C)CC/C(=N/O)C(C)(C)[C@@H]3CC[C@]12C,27.2% [100 µM],61.5% [100 µM],52.2% [100 µM],61.3% [100 µM],36.1% [100 µM],24.1% [100 µM],69.5% [100 µM],51.6% [100 µM]
CO[C@H]1CC[C@@]2(C)C(=CC[C@H]3[C@@H]4C[C@H](O)C[C@@]4(C)CC[C@@H]32)C1,54%,79.5%,-16.9% (active),28.8%,25.7%,29.2%,68.4%,35.7%
Cc1nc(-c2ccccc2)sc1CC#N,103%,113%,105%,103%,102%,108%,109%,107%
N#CC1C(=O)NC(c2ccccc2[N+](=O)[O-])c2sc3c(F)cccc3c21 (stereo not given),2.51% (active),89.2%,102%,21.9%,23.4%,11%,93.8%,91.4%
CC(C)(C)OC(=O)N1C=C/C(=C\Cn2cc(-c3ccccc3)nn2)CC1,41.1%,58.1%,85.2%,93.8%,65.5%,74.1%,88.4%,88.9%
CC1(C)CC[C@]2(C(N)=O)CC[C@]3(C)C(=CC[C@@H]4[C@@]5(C)C/C(=C/c6cccnc6)C(=O)C(C)(C)[C@@H]5CC[C@]43C)[C@@H]2C1,2.41% [100 µM] (active),-47.9% [100 µM] (active),-34.6% [100 µM] (active),-32.4% [100 µM] (active),-9.32% [100 µM] (active),-48.2% [100 µM] (active),-73.4% [100 µM] (active),-37.2% [100 µM] (active)
CCOC(=O)c1nc2c3ccccc3ccn2c1C(=O)OC,76.4%,97%,96.5%,100%,97.6%,97.5%,91.1%,107%
O=C(Nc1ccccc1)Nc1ccc(C(=O)/C=C/c2ccc(N3CCCC3)cc2)cc1,58.9%,93.3%,4.29% (active),83.6%,66%,52.9%,81.4%,52.5%
